# Compound activity deposited in PubChem BioAssay by National Center for Advancing Translational Sciences (NCATS).
# HCV inhibitor – qHTS Assay for Inhibitors of Hepatitis C Virus (HCV); Huh7.5.1 HCVcc-Cre infection, luciferase reporter, 44 h; hit rate 3.4% among 340,000; Potency, µM (doses to about 41.8 µM), for inactives: at the highest dose activity change, negative = inhibition, hits mostly inhibitors; note: potency is the fitted concentration of half-maximal effect; % is set by controls: 0 for no effect and ±100 for the full control effect
#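 HCVcc-Cre virus at an moi near 0.5 was added right after compound to cells cultured 4 h from seeding (1,000 cells/well). Luciferase activity was determined 44 h later, 15 min after substrate addition at RT.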
# Pf growth 48h – Primary qHTS for delayed death inhibitors of the malarial parasite plastid, 48 hour incubation | P. falciparum luciferase growth in erythrocytes, 48 h | AID 504832, 2011 | hit rate 5.9% among 310,000 | Potency, µM (top dose mostly 28.7 µM), without a hit: top-dose activity change, negative = inhibition, actives largely listed as inhibitors; note: potency is the fitted concentration of half-maximal effect; % is set by controls: 0 for no effect and ±100 for the full control effect
#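 Erythrocytes infected with P. falciparum carrying an integrated firefly luciferase reporter (2% hematocrit, 0.1% parasitemia final) were exposed to compounds in RPMI 1640 with 0.5% Albumax at 37 C, 5% CO2. Growth inhibition was scored as reduced luminescence.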
# HCMV inh – qHTS Assay for inhibitors of the human cytomegalovirus (HCMV); activity change, negative = inhibition, % at 57.5 µM; hit rate 4.5% among 410,000; HFF cells, HCMV-luciferase reporter, 72 h; stronger effect = lower value; in the data active = activity change below about -60%; inconclusive = no clear call, values can overlap the other calls; inactive = above about -39%; note: % is set by controls: 0 for no effect and ±100 for the full control effect
#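 Inhibition of viral replication was scored as loss of reporter luminescence in HFFs infected with HCMV-luciferase (MOI 1 PFU/cell) for 72 h; compounds tested at 2 doses, normalized to buffer and Salinomycin controls.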
# Sm TGR block – qHTS Assay for the Inhibitors of Schistosoma Mansoni Peroxiredoxins. Schistosoma mansoni thioredoxin glutathione reductase (TGR), Q962Y6. purified TGR, DTNB reduction, TNB absorbance 405 nm. Potency, µM (top dose mostly 114 µM), for inactives: at the top dose activity change, negative = inhibition, most hits filed as inhibitors. hit rate 3% among 360,000. AID 485364, 2010; note: potency is the fitted concentration of half-maximal effect; % is set by controls: 0 for no effect and ±100 for the full control effect; nearly all actives have a fitted effect of over 60% in size
#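 Kinetic colorimetric format: TGR-catalysed, NADPH-driven DTNB reduction monitored via TNB absorbance. Enzyme dispensed at 20 nM; compound exposure 15 min at room temperature before reaction start.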
# Pf growth 96h – Primary qHTS for delayed death inhibitors of the malarial parasite plastid, 96 hour incubation; P. falciparum luciferase reporter growth, 96 h; hit rate 6.9% among 320,000; Potency, µM (titrated, usually from 28.7 µM), inactives show at the highest dose activity change, negative = inhibition, usual class: inhibitors; note: potency is the fitted concentration of half-maximal effect; % is set by controls: 0 for no effect and ±100 for the full control effect
#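 Erythrocytes infected with luciferase-expressing P. falciparum were dispensed at 2% hematocrit and 0.05% parasitemia (final), then incubated with compounds 96 hours at 37 C in 5% CO2. Luminescence after detection reagent addition reported growth.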
# SARS PLP yeast – qHTS of Yeast-based Assay for SARS-CoV PLP. S. cerevisiae expressing SARS-CoV PLpro, growth rescue. Potency, µM (doses to about 32.9 µM), without a hit: at the highest dose activity, positive = growth rescue, usual class: activators. hit rate 0.19% among 330,000; calls by dose curve; note: potency is the fitted concentration of half-maximal effect; 0% is about no effect; nearly all actives have a fitted effect of over 55% in size
# Active calls of the source: *; ? = inconclusive; / = no result given; [ ] = dose if it differs, or a comment. Compounds with a hit are over-represented: about 15% of the library has one in this group of screens. Unless noted, calls come from the whole dose curve; as a rule, active = well fitted curve in the direction sought with a large enough effect; inconclusive = small, poorly fitted or top-dose-only effect, or another doubt; inactive = no such curve, though single readings can be large; an effect the other way counts as inactive or inconclusive.
SMILES,HCV inhibitor,Pf growth 48h,HCMV inh,Sm TGR block,Pf growth 96h,SARS PLP yeast
COc1cc(-c2nc3cnccn3c2Nc2ccc(C)cc2)ccc1O,?,?,84,25%,/,0%
COc1ccc(/C=C2\CCC(C3CCCC3)C2=O)cc1OC (configuration not stated),-24%,-20%,-16,-1%,-2%,0%
CN(C1CCCCC1)S(=O)(=O)c1ccc(NC(=O)C2CCCCC2)cc1,14µM*,-18%,23,-19%,/,-1%
COc1ccccc1NC(=O)c1c(N=Cc2c(O)ccc3ccccc23)cnn1C,?,7.4µM*,-89*,50µM*,?,1%
CCN1C(=O)[C@H]2[C@@H](c3ccc(-c4ccccc4)c(OC)c3)N[C@@](Cc3ccccc3)(C(=O)OC)[C@H]2C1=O,18%,1.9µM*,11,-9%,0.66µM*,-1%
CCOC(=O)CCCCC(=O)c1[nH]c(=O)[nH]c1Cn1cnc2ccccc21,6%,-7%,47,16µM*,/,3%
CCOC(=O)C1CCCN(CCC(=O)Nc2ccc(C)c(C)c2)C1 (configuration not stated),-18%,?,-39,2%,52%,1%
O=C1CC(NS(=O)(=O)c2ccc(F)cc2)CN1c1ccc2c(c1)OCCO2 (configuration not stated),7%[8.37 µM],3%,2,-1%,-12%,-1%
COc1ccc2nc(C)c(C(=O)OCCN(C)C)cc2c1,/,70%,/,0%,19%,-3%
CC(C)c1ccc(NC(=O)CSc2nc3ccccc3nc2N2CCCC2)cc1,-19%,?,-19,9%,-1%,?
O=C(COc1ccccc1[N+](=O)[O-])N/N=C/C=C/c1ccco1,-17%,78%,?,35µM*,132%,2%
COc1ccc2c3c(c(=O)oc2c1)C1O[C@](c2ccsc2)(Cc2cc(C#N)ccc21)O3,/,?,/,6.3µM*,27%[5.75 µM],8%[6.58 µM]
CCN(C(=O)CN1C(=O)c2ccc([N+](=O)[O-])cc2C1=O)C1CCS(=O)(=O)C1 (configuration not stated),8%,59%,2,0%,3%,5%
Cc1ccc(CSc2nc3c([nH]c4ccccc43)c(=O)n2C)cc1,/,/,37,14%,/,/
COc1c(O)cc2oc(-c3ccc(O)cc3)cc(=O)c2c1O,7%,368%,188,-3%,-7%,-6%
O=C(N/N=C/c1coc2ccccc2c1=O)c1ccncc1,12%,11%,2,-21%,-25%,5%
COc1ccc(C(=O)NC(=S)N2CC(C)OC(C)C2)cc1OC (configuration not stated),16%,-20%,2,-8%,5.2µM*,1%
COCCNC(=O)c1cc2n(n1)CCCN(Cc1ccc(C)cc1)C2=O,/,/,-1,2%,/,/
CC(C)c1cc(Cn2c3ccccc3c(=O)n2C(C)Cn2cc(-c3ccccc3)nn2)on1 (configuration not stated),/,/,-5,/,/,/
O=C(OCC(=O)N1CCCC1=O)c1nc(Cl)c(Cl)c(Cl)c1Cl,?,-2%,/,?,22%,1%
CCc1ccccc1N1C(=O)CN(Cc2cc(OC)c(OC)c(OC)c2)C1=S,32µM*,5.2µM*,-15,16%,?,-3%
Cc1nn(-c2ccccc2)c(Cl)c1CN(C(=O)CCl)c1ccc(Cl)cc1,10µM*,-17%,-99*,2µM*,?,-13%
COc1ccc2oc(C(=O)N3CCN(C(c4ccccc4)c4ccccc4)CC3)c(C)c2c1,?,3.7µM*,?,-7%,4.7µM*,3%
Cc1ccc(-n2c(-c3cccs3)nc3nc4ccccc4nc32)cc1,7%,1%,-63*,5%,2.9µM*,16%
COc1cc2nc(CN3CCN(S(=O)(=O)c4ccc(C)c(C)c4)CC3)[nH]c(=O)c2cc1OC,8%,9.3µM*,-22,-28%,?,1%
SMILES,HCV inhibitor,Pf growth 48h,HCMV inh,Sm TGR block,Pf growth 96h,SARS PLP yeast
NS(=O)(=O)c1ccc(CCNC(=S)Nc2ccc(F)cc2)cc1,-9%,-3%,-61*,/,-12%,1%
COc1ccc(C2=Nc3ccccc3N(CC(=O)Nc3cccc(C(C)=O)c3)C(=O)C2)cc1,/,/,14,2%,/,/
Cc1cccc(S(=O)(=O)N2CCn3cccc3C2C)c1 (configuration not stated),16%,?,0,45µM*,0%,8%
CC(C)n1ncc2c(C(=O)NCCc3ccc(S(N)(=O)=O)cc3)cc(C3CC3)nc21,-4%,-7%,-27,-17%,?,-6%
Cc1ccc(NC(=O)c2ccccc2NS(=O)(=O)c2ccc(Cl)s2)cc1S(=O)(=O)N1CCOCC1,?,12µM*,-82*,-1%,?,0%
Cc1sc(NC(=O)c2ccco2)c(C(c2cccnc2)N2CCN(C)CC2)c1C (configuration not stated),?,?,-8,35µM*,?,-3%
Cn1cnc(S(=O)(=O)Nc2ccc(Cl)c(C(F)(F)F)c2)c1,9%,17%,2,19%,29%,15%
CCn1cc2nc(SCc3ccc(F)cc3)n(Cc3ccc(Cl)cc3)c(=O)c2n1,/,/,2,-1%,/,/
Cc1cccc(-n2c(C)nc3c(cnn3-c3ccc(F)cc3)c2=O)c1,6.3µM*,?,?,7%,9.3µM*,-6%
COc1ccccc1/C=C1\CCCC2=C1Nc1nnnn1C2c1ccccc1OC (configuration not stated),?,?,?,4µM*,-20%,15%
COc1ccc(C(=O)CCC(=O)Nc2cc(C)ccc2C)cc1,/,/,-30,3%,/,/
Cc1ccccc1NC(=O)N[C@H]1CC[C@@]23CCCN2C(=O)CCC[C@H]3[C@H]1C,/,/,-7,/,/,/
Cc1ccc(NC(=O)Cn2c(O)c(N=NC(=O)c3cc4ccccc4cc3O)c3ccccc32)cc1,?,26%,-101*,-5%,-29%,4%
CCCCC(=O)Nc1nn(CC(C)C)c2nc3ccccc3cc12,-12%,?,-29,7%,-3%,1%
CCOC(=O)C1CCN(C(=O)c2oc3ccc(S(=O)(=O)N4CC(C)CC(C)C4)cc3c2C)CC1 (configuration not stated),4.5µM*,2.3µM*,-33,2%,31%,-9%
COc1ccccc1CNC(=O)CC(c1ccc(F)cc1)N1Cc2ccccc2C1=O (configuration not stated),/,/,-73*,8%,/,/
